High-throughput results as filed in PubChem.
The full list was thinned out, with hits kept by preference.
AID inhibitor – activation induced cytidine deaminase inhibition; AID deamination FRET fluorescence, UDG-coupled, 4 h; Potency, µM (top dose mostly 115 µM), most hits filed as inhibitors; hit rate 0.32% among 91,000; AID 1347428; also: nearly all actives have a fitted effect of over 25% in size
Target sequence (Q9GZX7 whole entry, looked up): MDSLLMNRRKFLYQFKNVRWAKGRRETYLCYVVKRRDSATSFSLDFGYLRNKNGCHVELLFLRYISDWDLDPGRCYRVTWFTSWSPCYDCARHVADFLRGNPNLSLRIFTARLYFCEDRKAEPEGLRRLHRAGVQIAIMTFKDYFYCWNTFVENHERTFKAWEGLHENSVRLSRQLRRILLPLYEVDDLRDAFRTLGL
UDG counter – counter-screen for AID inhibitors: uracil-DNA glycosylase inhibition. FRET deamination/UDG coupled assay, UDG read, 4 h. Potency, µM (series often up to 115 µM), usual class: inhibitors. hit rate 0.14% among 91,000. AID 1347430; also: nearly all actives have a fitted effect of over 65% in size
DRV1 agonist – agonists of human resolvin D1 receptor DRV1 (GPR32); O75388; hit rate 2.5% among 48,000; CHO-K1 GPR32 beta-arrestin PathHunter luminescence, 90 min; zero percent set by DMSO-only wells; activation, % at 76.9 µM;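 active = activation of at least 60% and not above a set upper limit, about 1 call in 100 departs from these limits; inconclusive = activation of 40% to 60%, or above that upper limit; inactive = activation under 40%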
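Step 1: seed CHO-K1 GPR32 beta-arrestin cells, 2,500/well, overnight at 37 °C. Step 2: add compounds, 90 min at 37 °C. Step 3: detection reagent, 1 h ambient, then luminescence.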
Each line names hits and unclear results; the compound was inactive in the other large screens. Unless noted, calls follow the shape of the dose curve; as a rule, active = well fitted curve in the direction sought with a large enough effect; inconclusive = small, poorly fitted or top-dose-only effect, or another doubt; inactive = no such curve, though single readings can be large; an effect the other way counts as inactive or inconclusive.

O=C(Nc1ccc(F)cc1F)c1ccc(-c2ccccc2)s1	none
CC(=O)N(C1=C(C#N)C(=O)CC(C)(C)C1)c1ccccc1	none (no result: DRV1 agonist)
CC(C)C(=O)OCc1cc(=O)n2nc(C3CCCCC3)sc2n1	none
Cc1cc(C)cc(NC(=O)CN(C)S(=O)(=O)c2ccc3[nH]c4c(c3c2)CCCC4)c1	none
C#CC(C)(CC)NC(=O)Cc1ccccc1 (configuration not stated)	none (no result: DRV1 agonist)
COc1cc(OC)cc(C(=O)Oc2ccc(-c3ccccc3)cc2)c1	none (no result: DRV1 agonist)
CNC(=O)C(C)OC(=O)c1nc(-c2ccccc2)oc1C (configuration not stated)	none (no result: DRV1 agonist)
Cc1ccc(C)c(NC(=O)Cn2c(=O)oc3cc(S(=O)(=O)NCc4ccccc4)ccc32)c1	DRV1 agonist 71.9
Cc1cccc(C(=O)Nc2nnc(S(=O)(=O)N3CCC(C)CC3)s2)c1	DRV1 agonist 69
C#CC(C)(CC)NC(=O)Cn1nnc(-c2ccc(OCc3ccccc3C)cc2)n1 (configuration not stated)	DRV1 agonist 61.9
Cc1[nH]ccc(=O)c1OCC(=O)Nc1ccncc1	none (no result: DRV1 agonist)
CCc1ccc(NC(=O)Cn2c(=O)oc3cc(S(=O)(=O)NCc4ccccc4)ccc32)cc1	UDG counter inconclusive, DRV1 agonist 73.3
Cc1cccc(N2CCN(c3ncnc4onc(C)c34)CC2C)c1 (configuration not stated)	DRV1 agonist inconclusive
O=C(O)CCc1ncc(-c2c(F)cccc2F)o1	none (no result: DRV1 agonist)
CC1CCN(S(=O)(=O)c2nnc(NC(=O)c3cccc(F)c3)s2)CC1	none
Cc1ccc2[nH]cc(C(c3ccccc3)c3ccc(Cl)s3)c2c1 (configuration not stated)	none
Cc1ccc(NC(=O)Cn2c(=O)oc3cc(S(=O)(=O)NCc4ccccc4)ccc32)cc1	DRV1 agonist 81.0
COc1cccc(CNC(=O)C2CCCN(c3nc4ccccc4n4cccc34)C2)c1 (configuration not stated)	none
O=C(COc1ccccc1)NCCc1csc(-c2cccc(F)c2)n1	none
O=C(CN1CCN(C(=O)CCc2ncc(-c3ccccc3F)o2)CC1)Nc1cccc(F)c1	none (no result: DRV1 agonist)
Cc1ccc2nc(NS(=O)(=O)c3ccc(Cl)cc3)c(Nc3ccc(C(=O)O)cc3)nc2c1	AID inhibitor inconclusive, DRV1 agonist 83.2
CCCCC(CC)CNC(=O)CCCCCn1c(=O)[nH]c2ccsc2c1=O (configuration not stated)	DRV1 agonist 79.9
CC(=O)c1c(C)oc2c1cc(NS(=O)(=O)c1ccc(Br)cc1)c1ccccc12	DRV1 agonist 80.0
COCCCNc1nc(NCc2ccccc2OC)c2cnn(C)c2n1	DRV1 agonist 75.1
Cc1cc(C)c(NC(=O)c2sc3nc(C)cc(C)c3c2N)c(C)c1	none
O=C(COc1ccc2c(c1)CCC(=O)N2)NOCc1ccccc1	none (no result: DRV1 agonist)
CC1CCN(C(=O)Cn2cc(SCc3ccc(C(F)(F)F)cc3)c3ccccc32)CC1	none (no result: DRV1 agonist)
O=C(OCC(=O)c1c[nH]c2ccccc12)c1ccc([N+](=O)[O-])cc1Cl	none (no result: DRV1 agonist)
COc1ccc(Nc2cc(C(=O)NCCCN(C)Cc3ccccc3)c3ccccc3n2)cc1	none
CCCN(CCC)CC(O)Cn1cc(/C=C/C(=O)c2ccc(C)cc2)c2ccccc21 (configuration not stated)	AID inhibitor 35.5µM
COc1ccc(Nc2ncnc3sc4c(c23)CCCC4)cc1	DRV1 agonist 94.2
CCOc1ccc(S(=O)(=O)Nc2nc3ccccc3nc2Nc2ccc(OC)cc2)cc1	AID inhibitor inconclusive
CC(C)c1ccc(Nc2cc(C(=O)NCCc3ccccc3)c3ccccc3n2)cc1	DRV1 agonist 84.9
Cc1ccc(C)c(N2CCN(C(=O)c3cccn4c(=O)c5ccccc5nc34)CC2)c1	none
COc1cccc(CNC(=O)C(C)Oc2ccccc2)c1 (configuration not stated)	none (no result: DRV1 agonist)
CCOC(=O)C1=C(C(Br)Br)NC(=O)NC1c1ccc2c(c1)OCO2 (configuration not stated)	none (no result: DRV1 agonist)
CCCN(CCC)CC(O)Cn1cc(/C=C/C(=O)c2ccc(OC)cc2)c2ccccc21 (configuration not stated)	AID inhibitor inconclusive
CN(C)S(=O)(=O)N(CC(=O)NCCSc1ccccc1)c1ccccc1	none
O=C(Nc1ccc(N2CCN(Cc3ccccc3)CC2)cc1)c1cnc2ccccc2n1	none (no result: DRV1 agonist)
CC(=O)c1cccc(NC(=O)CN2C(=O)c3ccccc3Sc3ncccc32)c1	DRV1 agonist 71.5
O=C(CSc1nc2ccccc2s1)Nc1c(F)cccc1F	none (no result: DRV1 agonist)
CCCCN(C)CC(O)Cn1cc(/C=C/C(=O)c2ccc(C)cc2)c2ccccc21 (configuration not stated)	AID inhibitor inconclusive, DRV1 agonist 65.0
